The whole screen tested about 52,000 compounds, of which about 4,300 (8.3%) were called active. The full list was thinned out, with actives kept by preference. Unmarked numbers belong to inactive results. Cut-off read from the data, not from the text of the source: active = survival mostly below about 52% (no sharp cut-off); inactive = mostly above about 56%.
These molecules were tested on DeltatarO mutant (assay: growth inhibition of S. aureus wild type versus tarO mutant, primary screen, teichoic acid synthesis inhibitors, RN4220, OD600 (AID 463173)). Conditions: OD600, 18 h, active compounds read low, screened at 18.75 µg/mL (by protocol).

SMILES | survival
O=C(Nc1nc2n(n1)C(c1ccccc1)C=C(c1ccccc1)N2)c1ccc(Cl)c([N+](=O)[O-])c1 (stereo not given) | 63%
COc1cccc(N2CCN(C(=O)CCCn3c(=O)[nH]c4ccc(Br)cc4c3=O)CC2)c1 | 53%
O=C(c1cc(-c2cccc(Cl)c2)on1)N1CCCCC1 | 46% (active)
Cc1cc(=O)n(CC(=O)N2CCCc3ccccc32)c2c1c(C)nn2-c1cccc(F)c1 | 85%
COC(=O)C1C(=O)C2=C(CC1C)Nc1ccccc1NC2c1cc(F)ccc1F (stereo not given) | 82%
COc1cccc(CNC(=O)c2nnn(CC(=O)Nc3cc(Cl)ccc3C)c2N)c1 | 25% (active)
Cc1ccc(NC(=O)Cn2nnc3sc4c(c3c2=O)CCCC4)c(C)c1 | 86%
O=C(Nc1cc(-c2nc3ccccc3o2)ccc1Cl)c1cccc2c(Cl)cccc12 | 56%
Cc1ccc(CCNc2nc3c(S(=O)(=O)c4ccc(C)cc4)nnn3c3ccsc23)cc1 | 108%
CCN1C(=O)C2C(c3ccc(F)cc3)NC(CCSC)(C(=O)OC)C2C1=O (stereo not given) | 54%
Cc1ccc(NC(=O)c2nc(S(C)(=O)=O)ncc2N(Cc2cccc(F)c2)Cc2ccco2)cc1C | 45%
CC(NC(=O)c1ccc(Cn2c(=O)c3cccn3c3cccnc32)cc1)c1ccccc1 (stereo not given) | 101%
CN(C)c1ccc(CNC(=O)c2cnc3sc(N4CCOCC4)nn3c2=O)cc1 | 85%
O=C(c1cc2ccccc2oc1=O)N(Cc1ccc(F)cc1)Cc1ccco1 | 41% (active)
Cc1ccc(CCNC(=O)Cn2ncc3c([nH]c4ccc(C)cc43)c2=O)cc1 | 119%
COc1ccc(NC(=O)c2sc3nc4c(cc3c2N)CCCCCC4)c(OC)c1 | 62%
COc1ccc(-c2noc(-c3ccc(N4CCCCC4C)c([N+](=O)[O-])c3)n2)cc1OC (stereo not given) | 104%
COc1cc2c(cc1OC)C(COc1ccccc1OC)N(C(=O)c1ccc(S(=O)(=O)N3CCCC3)cc1)CC2 (stereo not given) | 32% (active)
O=C(NCc1ccccc1Cl)c1ccc2c(c1)N(Cc1ccccc1)C(=O)CS2 | 101%
COc1ccc(C(=O)CC2(O)C(=O)N(Cc3cccc(C(F)(F)F)c3)c3ccccc32)cc1 (stereo not given) | 33% (active)
O=C(CCc1cn(Cc2ccccc2Cl)c2ccccc12)NC1CCCCC1 | 71%
CCOc1ccc(C(CC(=O)Nc2ccc(C(=O)OC)cc2)N2Cc3ccccc3C2=O)cc1OC (stereo not given) | 73%
Cc1ccc(NC(=O)C(Cc2ccccc2)NS(=O)(=O)c2cccs2)cc1Cl (stereo not given) | 90%

SMILES | survival
COc1ccc(CCN2C(=O)N(c3ccc(F)cc3)C(=O)C2CC(=O)Nc2ccccc2)cc1OC (stereo not given) | 76%
Cc1ccc(CNC(=O)CSc2nc3ccsc3c(=O)n2-c2ccc(C(=O)O)cc2)cc1 | 95%
CCC(=O)Nc1ccc(C)cc1-c1nc2ccccc2n(CC(=O)c2ccc(C)cc2)c1=O | 68%
Cc1cc(NC(=O)C2CCCN(S(=O)(=O)c3cn(C)cn3)C2)ccc1Br (stereo not given) | 102%
O=C(Nc1ccc(Cl)cc1Cl)c1cc(S(=O)(=O)NCc2ccc3c(c2)OCO3)ccc1F | 94%
CCOC(=O)c1ccc(NC(=O)CSc2nc3ccccc3c(=O)n2CCC(=O)NC2CCCCC2)cc1 | 91%
Cn1c(=O)c2c(nc(SCC(=O)Nc3ccccc3)n2Cc2ccccc2F)n(C)c1=O | 43% (active)
COc1cccc(NC(=O)C(Cc2ccccc2)N2Cc3ccccc3C2=O)c1 (stereo not given) | 66%
CNC(=O)C1CCC(Cn2c(=O)c3sccc3n(CC(=O)Nc3ccccc3)c2=O)CC1 (stereo not given) | 75%
CC(=O)N1CCc2c(sc3c2c(=O)n(-c2cccc(Cl)c2C)c(=O)n3Cc2ccccc2C)C1 | 61%
COc1ccc(-c2csc(N(CC(C)C)C(=O)c3cccs3)n2)cc1 | 76%
CCOC(=O)N1N=C(C)CC1(O)c1ccccc1 (stereo not given) | 90%
Cc1nn(CCC(=O)Nc2cccc(C#N)c2)c(C)c1S(=O)(=O)N1CCC(C)CC1 | 89%
CCOc1ccc2nc(NC(=O)c3cc(=O)c4cc(C)cc(C)c4o3)sc2c1 | 85%
Nc1n[nH]c(N)c1N=Nc1ccc(Cl)cc1 | 64%
Cc1cccc(NC(=O)Cc2csc(COc3cccc(C)c3)n2)c1 | 74%
O=S(=O)(c1cccc(Cl)c1)n1c(/C=C/c2ccccc2Cl)nc2ccccc21 | 68%
CC(=O)c1ccc(NC(=O)CSc2ccc3nnc(CCNS(=O)(=O)c4ccc(C)cc4)n3n2)cc1 | 67%
CC(=O)N1c2ccc(S(=O)(=O)N3CCCCCC3)cc2CC1C(=O)NCc1cccc(F)c1 (stereo not given) | 65%
COc1nc(-c2ccccc2)ccc1-c1noc(-c2ccccc2Br)n1 | -1% (active)
COc1cc2c(C(=O)Nc3cc(OC)c(OC)c(OC)c3)cn(C)c(=O)c2cc1OC | 63%
CCn1c(CNC(=O)c2ccc(OC)cc2)nnc1SCC(=O)Nc1ccc(F)cc1 | 130%
CCOC(=O)c1cccc(NC(=O)CCS(=O)(=O)c2ccc3c(c2)CC(=O)N3C)c1 | 102%

SMILES | survival
O=C(COCc1cc(-c2ccco2)on1)Nc1cc(Cl)ccc1O | 0% (active)
O=c1oc2ccccc2cc1-c1nc(-c2cccc(Cl)c2)cs1 | 102%
O=C(Cn1c(=O)nc(-c2ccccc2)c2ccccc21)Nc1cccc(C(F)(F)F)c1 | 104%
Cc1ccc(C)c(N2CCN(C(=O)c3cc4cc5ccc(C)cc5nc4o3)CC2)c1 | 90%
CC1CCN(S(=O)(=O)c2ccc3c(c2)N(CC(=O)NCCN(C)C)C(=O)CS3)CC1 | 108%
CCC(Sc1nc2nccnc2c(=O)n1Cc1ccc(C)cc1)C(=O)NC1CCCCC1 (stereo not given) | 39% (active)
COc1ccc(C2(CNC(=O)C(=O)Nc3cccc(C(F)(F)F)c3)CCCC2)cc1OC | 102%
O=C(CCCCn1c(=O)c2ccccc2n(CC(=O)Nc2ccc(F)cc2F)c1=O)NCCc1ccccc1 | 92%
COc1ccc(-c2coc3c2c(C)cc2oc(=O)c(CC(=O)O)c(C)c23)cc1 | 42% (active)
OCc1nc2ccc(-c3ccc4nc(CO)[nH]c4c3)cc2[nH]1 | 51%
O=C(CSc1nnc2scc(-c3ccccc3)n12)Nc1ccc(Cl)cc1 | 56%
Cc1ccc(NC(=O)Cn2c(=O)oc3cc(S(=O)(=O)N4CCCCC4)ccc32)c(C)c1 | 81%
CCN(Cc1ccccc1)Cc1c(O)ccc2oc(C)c(C(=O)Nc3ccccc3C)c12 | 29% (active)
Cc1ccc2cccc(NC(=O)c3ccc(OC(C)C)cc3)c2n1 | 95%
Cc1cc(C(F)(F)F)n2nc(C)cc2n1 | 68%
CC(Sc1oc(-c2ccco2)nc1S(=O)(=O)c1ccc(Br)cc1)c1ccccc1 (stereo not given) | 70%
COC(=O)c1c(NC(=O)c2cccc(OC)c2)sc2c1CCC(C(C)(C)C)C2 (stereo not given) | 43% (active)
CCOc1cc(C(=O)Nc2ccc3nc(N4CCN(C)CC4)cc(C)c3c2)cc(OCC)c1OCC | 137%
O=c1oc2c3c(ccc2c2ccccc12)OCN(Cc1ccccc1Cl)C3 | 68%
O=C(Nc1ccc(F)cc1F)N1CCc2c(sc3c2CCCC3)C1c1ccc(F)cc1 (stereo not given) | 93%
CC1=C(C(=O)Nc2ccc(C)cc2C)C(c2ccc[nH]2)n2ncnc2N1 (stereo not given) | 89%
COCCCNC(=O)c1sc2ncccc2c1-n1cccc1 | 75%
CCc1ccc(NC(=O)CSc2nccn2-c2ccc(OC)cc2)cc1 | 107%

SMILES | survival
COc1ccc(Cl)cc1NC(=O)CSc1nc(-c2cccs2)cc(C(F)(F)F)n1 | 35% (active)
CCOC(=O)C1(C)C=C(Nc2ccc(C(N)=O)cc2)C(=O)N1c1ccccc1 (stereo not given) | 68%
COC(=O)c1cc2sc(Cl)cc2n1Cc1nc(-c2ccccc2C)oc1C | 78%
COc1ccccc1N1CCN(C(=O)c2cc3c(-c4ccccc4F)nn(C)c3s2)CC1 | 46% (active)
COc1cc(OC)c(NC(=O)C(C)n2nc(-c3ccc(C)c(C)c3)ccc2=O)cc1Cl (stereo not given) | 64%
N#CC(C#N)=Cc1ccc(-c2ccc3c(c2)COC3=O)o1 | 90%
CC(C)N(Cc1nc(-c2ccc(Cl)cc2)no1)C(=O)c1ccco1 | 68%
CCOc1ccc(-c2cn3c(n2)sc2cc(C(=O)NCCCc4ccccc4)ccc23)cc1 | 72%
CN(Cc1ccco1)S(=O)(=O)c1nnc(NC(=O)c2ccccc2)s1 | 23% (active)
CCOc1ccc(Nc2nc(N)c(C(=O)c3ccccc3Cl)s2)cc1 | 0% (active)
CCOc1ccc(NC(=O)N2CCC(CN3CCc4ccccc4C3)CC2)cc1 | -1% (active)
CCn1c(C(=O)NCCc2ccc(OC)c(OC)c2)cc2sc(Cl)cc21 | 32% (active)
O=C(COCc1cc(-c2cccs2)on1)Nc1cccc(O)c1 | 0% (active)
COc1ccc(-c2nc3sc(CCNC(=O)Cc4ccc(F)cc4)c(C)n3n2)cc1 | 94%
CCOc1cc(S(=O)(=O)N(C)C2CCCCC2)c(OCC)cc1-n1cnnn1 | 99%
O=c1cc(-c2ccc(F)cc2)nc(SCc2nc(-c3cccc(C(F)(F)F)c3)no2)[nH]1 | 99%
COc1ccc(CNC(=O)CCCn2ccc3cc(S(=O)(=O)N4CCCC4)ccc32)cc1 | 101%
Cc1ccc(NC(c2nnc(-c3ccccc3)o2)c2ccccc2F)c(Cl)c1 (stereo not given) | 85%
CCOC(=O)C1(C)C=C(Nc2ccc(C)cc2)C(=O)N1c1ccccc1 (stereo not given) | 50%
CCn1c(SCC(N)=O)nc2ccccc2c1=O | 102%
C#CCn1c(C2CC(=O)N(c3ccc(OC)cc3)C2)nc2ccccc21 (stereo not given) | 78%
